Measurements as given in PubChem BioAssay (NCI).
Values joined by “and” are separate entries in the source; they are usually repeats but may differ in a detail not shown here. Equal values may be shown once. About 83,000 compounds went through this panel and 20% of them were active in at least one assay; those are over-represented in the sample as a whole.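 How to read the values: 0–100, growth inhibition (40 = 60% inhibited); 0, no net growth; -100 to 0, cell death (-40 = 40% of starting cells died; -100 = all dead).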 Unmarked numbers belong to inactive results. Active and inactive are the calls of the source. Where a SMILES comes first, the peptide text is derived from it. [ ]: non-standard residue; d: D form. ξ: configuration not given here. ξV = CC(C)C(N)C(=O)O

Each compound was assayed on KM12 colon (assay: NCI-60 one-dose screen, 48 h (100 = growth as untreated, 0 = no growth, -100 = all killed)). Conditions: 0.0025 µM.
Method: Growth inhibition of the KM12 human tumor cell line is measured as a screen for anti-cancer activity. Cells are grown in 96 well plates and exposed to the test compound for 48 hours. Compounds are tested at a single concentration, which is 10^-5 M for most compounds. The reported endpoint is percent growth (GI% or GIPRCNT), where numbers from 0 - 100% represent growth inhibition, and numbers from -100% - 0 represent cell death. For example, a value of 40 represents 60% growth inhibition. A value of 0 means no net growth occurred over the course of the experiment. A value of -40 indicates 40% of cells at the beginning of the experiment died by the end of the experiment. A value of -100 means all cells are dead at the end of the experiment.
NCI-60 Human Tumor Cell Lines Screen was performed using the standard one-dose NCI protocol, which is described in more detail at https://dtp.cancer.gov/discovery_development/nci-60/default.htm.
Compounds with GIPRCNT values below 10 were considered active. Activity score was based on GIPRCNT using the following formula: […]
Score is 0 for GIPRCNT values of 100 or above, 50 for GIPRCNT values of 0, and 100 for GIPRCNT values of -100.

| SMILES | growth [%] |
| --- | --- |
| COc1cccc2c1C(=O)c1c(O)c3c(c(O)c1C2=O)C[C@@](O)(C(=O)CO)C[C@@H]3OC1CC(N)C(O)C(C)O1 (stereo not given in full) | 93.1 |

Same assay, conditions: 1 µM

| SMILES | growth [%] |
| --- | --- |
| COc1cccc2c1C(=O)c1c(O)c3c(c(O)c1C2=O)C[C@@](O)(C(=O)CO)C[C@@H]3OC1CC(N)C(O)C(C)O1 (stereo not given in full) | 32.1 |

Same assay, conditions: 10 µM

| SMILES | growth |
| --- | --- |
| Cc1nc(N=C(N)N)nc2ccc3ccccc3c12 | -9.2% (active) |
| CC[N+](CC)=c1ccc2nc3c(cc(N)c4ccccc43)oc-2c1 | -44.2% (active) |
| CC1=CC(C)=Nc2ccc(Cl)cc2N1 | 100% |
| CCCCCCCCCCCCSC(=NC)NC | 17.1% and 44.8% |
| O=C(O)COc1ccc(OCC(=O)O)cc1 | 8.16% (active) |
| N=S(c1ccccc1[N+](=O)[O-])c1ccccc1[N+](=O)[O-] | 88.8% |
| COc1cccc2c1C(=O)c1c(O)c3c(c(O)c1C2=O)C[C@@](O)(C(=O)CO)C[C@@H]3OC1CC(N)C(O)C(C)O1 (stereo not given in full) | 4.23% (active) |
| O=[N+]([O-])C1=C(c2ccccc2)SC=C(c2ccccc2)S1 | 81.3% |
| Cc1cc(NS(=O)(=O)c2ccc(N=Nc3cc(N=Nc4ccc(S(=O)(=O)Nc5cc(C)nc(C)n5)cc4)c4c(NC(=O)C(Cl)Cl)cccc4c3OC(=O)C(Cl)Cl)cc2)nc(C)n1 (tested in a mixture with another compound) | 107% and 106% |
| CCN(CC)c1ccc(NC(C(=O)c2ccccc2)c2ccccc2)cc1 (stereo not given) | 65.1% |
| CCCCCCCCCCSC(=N)N | 23.2% |
| CO[C@H](C(=O)[C@@H](O)[C@@H](C)O)[C@@H]1Cc2cc3cc(OC4CC(OC5CC(O)C(O)C(C)O5)C(O)C(C)O4)c(C)c(O)c3c(O)c2C(=O)[C@H]1OC1CC(OC2CC(OC3CC(C)(O)C(O)C(C)O3)C(O)C(C)O2)C(O)C(C)O1 (stereo not given in full) | -5.71% (active) |
| Oc1ccc(N=Nc2ccccn2)c(O)c1 | 26.9% |
| NNc1ccc2ccccc2c1 | 74.3% and 98.7% |
| O=c1ccn(C2CC(O)C(COC(c3ccccc3)(c3ccccc3)c3ccccc3)O2)c(=O)[nH]1 (stereo not given) | 90.4% |
| O=C(/C=C/c1ccccn1)c1ccccc1 | 7.87% (active) |
| CC(C)(C)CC(C)(C)c1ccc(OCCO)cc1 | 99.4% |
| CC(C)C(NC(=O)CN)C(=O)O (stereo not given) (H-Gly-[ξV]-OH) | 109% and 106% |
| COc1ccc(CC(=O)c2ccc(O)cc2O)cc1 | 122% |

| SMILES | growth |
| --- | --- |
| CCCC1CCC(=C2C(=O)CCC2=O)O1 (stereo not given) | 105% and 108% |
| CC(=O)Nc1cc(C)ccc1C | 97.4% |
| Clc1ccc(/C=C/c2ccccn2)c(Cl)c1 | 71.4% |
| CCCCCCCCCCCCCCCCCCOCC(COP(=O)([O-])OCC[N+](C)(C)C)OC (stereo not given) | 29.7% |
| COc1cccc2c1C(=O)c1c(O)c3c(c(O)c1C2=O)C[C@@](O)(C(C)=O)C[C@@H]3OC1CC(N)C(O)C(C)O1 (stereo not given in full) | -8.88% (active) |
| CN(C)C(=S)SC(=S)N(C)C | 110% and 97.3% |
| NC1=C(Cl)C(=O)c2ccccc2C1=O | 65.3% |
| CCC(C)(C)c1cc(O)c(C(C)(C)CC)cc1O | 55.3% |
| Nc1c2ccccc2nc2ccccc12 | 19.1% and 46.2% |
| CS(=O)(=O)OC1CC(n2ccc(=O)[nH]c2=O)OC1COC(c1ccccc1)(c1ccccc1)c1ccccc1 (stereo not given) | 93.5% |
| O=C(/C=C/c1cccnc1)c1ccccc1 | 51.4% |
| O=C(C(=Cc1ccccc1)C(=O)c1ccccc1)c1ccccc1 | 47.8% and 88.9% |
| CN1CCN(CCCN2c3ccccc3Sc3ccc(C(F)(F)F)cc32)CC1 | 40.2% |
| OC(CN1CCCC2CCCCC21)c1cc2ccccc2c2ccccc12 (stereo not given) | 15.9% |
| NC(=O)SCC(=O)NNc1ccccc1 | 81.3% |
| CSC1SCC2C(=O)N(C)C(C(C)C)C(=O)OCC(NC(=O)c3cnc4ccccc4n3)C(=O)NC(C)C(=O)N(C)C1C(=O)N(C)C(C(C)C)C(=O)OCC(NC(=O)c1cnc3ccccc3n1)C(=O)NC(C)C(=O)N2C (stereo not given) | -5.74% (active) |
| COC(=O)C1C(O)C(C)C(O)C(C)C=C(C)C2=C3C(=C(C)C(=O)c4c(O)c(c(C)c(OC(C)=O)c43)NC(=O)C(C)=C/C=C\C(C)C(O)C(C)C1O)OCO2 (stereo not given) | 103% |
| OCC1OC(n2cnc3c(=S)nc[nH]c32)C(O)C1O (stereo not given) | 108% and 60.4% |

Same assay, conditions: 100 µM

| SMILES | growth [%] |
| --- | --- |
| O=c1ccn(C2CC(O)C(COC(c3ccccc3)(c3ccccc3)c3ccccc3)O2)c(=O)[nH]1 (stereo not given) | 40.3 |
